# Assay results taken from ChEMBL document CHEMBL5308541, “MAIP: An Open-Source Tool to Enrich High-Throughput Screening Output and Identify Novel, Druglike Molecules with Antimalarial Activity” (ACS Med Chem Lett, 2023).
# About 540 (0.36%) of roughly 150,000 compounds showed an effect of 50% or more. This is one part of a sample in which strong results are shown more often than they occur.
# Test system: Plasmodium falciparum
# Assay: Primary screen in NF54 nanoGlo assay, in single point, at 2uM, 72h; a lower Z score goes with more inhibition
# Type: functional, Erythrocyte
# Conditions: timepoint 72 hour
SMILES,% Inhibition [%],Z score
CC(C)(C)c1ccc(CNC[C@H](O)c2ccc(F)cc2F)cc1,94,-16.43
CC(C)c1nc(N2CCC[C@@]3(CCNC3)C2)c2cc[nH]c2n1,2,-0.48
c1ccc(-c2cncnc2N2CC[C@]3(CCNC3)C2)cc1,-14,2.09
CN(C)CC12CNCC1CN(c1ccnc3cc(Cl)ccc13)C2 (centres undefined),97,-19.2
Fc1ccc(N2CC[C@H](CN3CCC(c4c[nH]c5ccccc45)(c4c[nH]c5ccccc45)CC3)C2)cc1,95,-18.87
Cc1ccc(CNc2ncnc(N)c2Cl)c(N2CCCC2)n1,50,-8.64
CCc1nnc(NCc2ccc(C)nc2N2CCCC2)nc1CC,-19,2.94
Cc1ccc([C@@H](O)CNCc2cc(O)cc(Cl)c2)cc1,7,-1.59
O[C@@H](CNCc1ccc2c(c1)CCO2)c1ccc(F)c(F)c1,72,-12.64
Fc1ccc(C2=CCN(C[C@@H]3CCCN4CCCC[C@H]34)CC2)cc1,0,-0.03
CN1CCN(c2ccc(C(F)(F)F)cc2NCc2cnc[nH]2)CC1,52,-7.95
Clc1ccc(CNCCN2CCC3(C2)OCCO3)c2ncccc12,-1,0.17
